# The supplement of paper PMC9135407
# “And” between values parts separate entries of the source, which are not always exact repeats. Equal values may be shown once. Where a name gives a salt, the structure may show the parent alone. Out of some 5,800 compounds screened, about 620 (11%) showed activity. This is one part of a sample in which actives are shown more often than they occur. Unmarked numbers belong to inactive results.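 The calls were made as follows: active = score above a cut-off or among the top three wells of a plate; in these data no inactive exceeds 0.85.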
# System: primary human hepatic stellate cells (donor 1)
# Assay: scaled lipid accumulation score (0 = DMSO-like, 1 = nortriptyline-like); higher = stronger HSC inactivation (lipid re-accumulation), active = hit call of the paper
# Conditions: 48 h
# [1] = library stock concentration: 100 uM
# [2] = library stock concentration: 10 mM
# [3] = library stock concentration: 1 mM
# [4] = library stock concentration: 3.33 mM
# [5] = library stock concentration: 80 uM
# [6] = library stock concentration: 400 uM
# [7] = library stock concentration: 2 mM
compound,measurement,setting,value
CCCCC/C=C\C\C=C/C=C/C=C/CC(=O)CCCC(=O)O [5-Ketoeicosatetraenoic acid],scaled lipid accumulation score,[1],≤ -0.021
CC(C)NCC(O)COc1ccccc1-n1cccc1 (stereo not drawn) [Isamoltane hemifumarate],scaled lipid accumulation score,[2],0.25
CCCCCC=CCC=CCC=CCC=CCCCC(=O)SCC(O)CO (stereo not drawn) [Arachidonoyl-1-thio-Glycerol],scaled lipid accumulation score,[3],0.021
CC(C)(Oc1ccc(Cl)cc1)C(=O)OCCOC(=O)c1cccnc1 [Etofibrate],scaled lipid accumulation score,[4],≤ 0
same,scaled lipid accumulation score,[2],≤ -0.001
C[C@@H]1C[C@H]2[C@@H]3CCC4=CC(=O)C=C[C@]4(C)[C@@]3(F)[C@@H](O)C[C@]2(C)[C@@]1(O)C(=O)CO [Dexamethasone (DHAP)],scaled lipid accumulation score,[4],0.017
same,scaled lipid accumulation score,[2],≤ 0
C[C@@H]1C[C@H]2[C@@H]3CCC4=CC(=O)C=C[C@]4(C)[C@@]3(F)[C@@H](O)C[C@]2(C)[C@@]1(O)C(=O)CO [Dexamethasone],scaled lipid accumulation score,library stock concentration: 5.1 mM,≤ -0.006 and ≤ -0.001
same,scaled lipid accumulation score,[2],≤ 0 and ≤ -0.006
same,scaled lipid accumulation score,library stock concentration: 12.7 mM,0.007
CN(C)CC/C=C1/c2ccccc2Sc2ccc(Cl)cc21 [Chlorprothixene hydrochloride],scaled lipid accumulation score,library stock concentration: 5.7 mM,0.756
same,scaled lipid accumulation score,[2],0.429 and 0.701
CN(C)CC/C=C1\c2ccccc2CSc2ccccc21 [Dosulepin hydrochloride],scaled lipid accumulation score,,0.845
CN(C)CC/C=C1/c2ccccc2Sc2ccc(Cl)cc21 [Chlorprothixene],scaled lipid accumulation score,[4],0.345
CN(C)CCC=C1c2ccccc2Sc2ccc(Cl)cc21 [Chlorprothixene],scaled lipid accumulation score,[2],1.03 (active)
CN(C)CC/C=C1\c2ccccc2Sc2ccc(Cl)cc21.Cl [Chlorprothixene hydrochloride],scaled lipid accumulation score,,0.902 (active)
C[C@@H]1O[C@@H]1P(=O)(O)O [Fosfomycin],scaled lipid accumulation score,[2],≤ 0
C[C@@H]1O[C@@H]1P(=O)(O)O [Phosphomycin disodium],scaled lipid accumulation score,[2],≤ -0.055
CCN1C(=CC(C)=O)Sc2ccc(OC)cc21,scaled lipid accumulation score,[4],≤ -0.009
same,scaled lipid accumulation score,[2],≤ 0
CCCCCCCCCCC(C)(C)C(=O)Nc1c(OC)cc(OC)cc1OC,scaled lipid accumulation score,[2],0.164 and ≤ -0.001
CC/C=C/C/C=C/C/C=C/C/C=C/CCCCC(=O)OC [Stearidonic Acid methyl ester],scaled lipid accumulation score,[3],0.048
O=C(c1cn(Cc2cncn2Cc2ccc(Br)cc2)cc1-c1cccc2ccccc12)N1CCOCC1,scaled lipid accumulation score,[4],≤ -0.003
same,scaled lipid accumulation score,[2],0.723
CNCc1ccc(-c2[nH]c3cc(F)cc4c3c2CCNC4=O)cc1,scaled lipid accumulation score,[4],0.213
CNCc1ccc(-c2[nH]c3cc(F)cc4c3c2CCNC4=O)cc1.O=P(O)(O)O,scaled lipid accumulation score,[2],1.47 (active)
CNCc1ccc(-c2[nH]c3cc(F)cc4c3c2CCNC4=O)cc1 [Rucaparib],scaled lipid accumulation score,[5],≤ 0
same,scaled lipid accumulation score,[6],≤ 0
same,scaled lipid accumulation score,[7],0.588
CNCc1ccc(-c2[nH]c3cc(F)cc4c3c2CCNC4=O)cc1.O=P(O)(O)O [Rucaparib],scaled lipid accumulation score,[2],1.12 (active)
CCCCCCCCCCCCCCCCCCCCCCC(=O)OCC [Ethyl Tricosanoate],scaled lipid accumulation score,[3],≤ 0
CCCCCCCCCSCCCCCCCC(=O)O [9-Thiastearic Acid],scaled lipid accumulation score,[3],0.031
CN1CCc2nc(C(=O)N[C@@H]3C[C@@H](C(=O)N(C)C)CC[C@@H]3NC(=O)C(=O)Nc3ccc(Cl)cn3)sc2C1 [Edoxaban],scaled lipid accumulation score,[4],≤ -0.009
same,scaled lipid accumulation score,[2],0.008
CC(=O)N[C@@H](Cc1c[nH]c2ccccc12)C(=O)O [Acetyltryptophan],scaled lipid accumulation score,[2],≤ 0
COc1cc(C(O)C(=O)O)ccc1O (stereo not drawn),scaled lipid accumulation score,[2],≤ -0.036
c1nc(CC2CCNCC2)c[nH]1 [Immepip dihydrobromide],scaled lipid accumulation score,[2],0.011
CC/C=C/C[C@H](O)/C=C/[C@H]1[C@H](O)CC(=O)[C@@H]1C/C=C\CCCC(=O)O [17-trans Prostaglandin E3],scaled lipid accumulation score,[3],≤ 0
Cc1c[nH]c(-c2cnc(NCCNc3ccc(C#N)cn3)nc2-c2ccc(Cl)cc2Cl)n1.Cl,scaled lipid accumulation score,[2],1.08 (active)
Cc1cnc(-c2cnc(NCCNc3ccc(C#N)cn3)nc2-c2ccc(Cl)cc2Cl)[nH]1,scaled lipid accumulation score,[5],0.041
same,scaled lipid accumulation score,[6],0.005
same,scaled lipid accumulation score,[7],0.182
same,scaled lipid accumulation score,[4],0.229
same,scaled lipid accumulation score,[2],0.814
CCCCC[C@H](O)/C=C/[C@H]1C(=O)C[C@H](O)[C@@H]1C/C=C\CCCC(=O)NC(CO)CO [Prostaglandin D2 serinol amide],scaled lipid accumulation score,[3],≤ 0
"CCCCC/C=C\C/C=C\C/C=C\CC1OC1CCCC(=O)O (stereo not drawn) [5,6-Epoxyeicosatrienoic acid]",scaled lipid accumulation score,[1],≤ -0.021
CC[C@@H]([C@H](C)O)n1ncn(-c2ccc(N3CCN(c4ccc(OC[C@@H]5CO[C@@](Cn6cncn6)(c6ccc(F)cc6F)C5)cc4)CC3)cc2)c1=O [Posaconazole] [listing 1 of 2 here],scaled lipid accumulation score,[2],0.869 (active)
CCC(C)n1ncn(-c2ccc(N3CCN(c4ccc(OCC5COC(Cn6cncn6)(c6ccc(Cl)cc6Cl)O5)cc4)CC3)cc2)c1=O (stereo not drawn) [Itraconazole],scaled lipid accumulation score,library stock concentration: 2.8 mM,≤ 0
same,scaled lipid accumulation score,[4],0.492
same,scaled lipid accumulation score,[2],0.522
CC[C@@H]([C@H](C)O)n1ncn(-c2ccc(N3CCN(c4ccc(OC[C@@H]5CO[C@@](Cn6cncn6)(c6ccc(F)cc6F)C5)cc4)CC3)cc2)c1=O [Posaconazole] [listing 2 of 2 here],scaled lipid accumulation score,[4],0.134
COc1ccc(C(=O)NCc2ccc(OCCN(C)C)cc2)cc1OC,scaled lipid accumulation score,[2],0.061 and 0.313
CN(C)Cc1c(C(=O)NCCOc2ccc(C(=O)NO)cc2)oc2ccccc12,scaled lipid accumulation score,[4],0.855 (active)
same,scaled lipid accumulation score,[2],1.01 (active)
Cc1cc(C)c(N(Cc2ccccc2)S(=O)(=O)c2ccc(OCCNC(=O)c3cc4ccccc4o3)cc2)c(C(=O)NO)c1,scaled lipid accumulation score,[2],≤ -0.001
CC(/C=C1\SC(=S)N(CC(=O)O)C1=O)=C\c1ccccc1 [Epalrestat],scaled lipid accumulation score,[4],≤ 0
same,scaled lipid accumulation score,[2],≤ 0
O=C(O)CCCC=CCC1C2CCC(O2)C1CNNC(=O)Nc1ccccc1 (stereo not drawn),scaled lipid accumulation score,[3],≤ 0 and ≤ -0.021
O=C(O)[C@]1(O)C[C@@H](O)[C@@H](O)[C@H](O)C1 [Quinic acid],scaled lipid accumulation score,,≤ 0
Cc1c(C(=O)c2ccccc2)c(N)c(-c2ccccc2)n1Cc1ccc(Cl)cc1,scaled lipid accumulation score,[3],≤ 0
CCCCCCCCCCCCCCCCCCOC[C@H](COP(=O)([O-])OCC[N+](C)(C)C)OC(C)=O,scaled lipid accumulation score,[3],≤ 0 and ≤ -0.021
CC(=O)Nc1nc(C)c(-c2ccc(Cl)c(S(=O)(=O)NCCO)c2)s1,scaled lipid accumulation score,[5],≤ -0.016
same,scaled lipid accumulation score,[6],≤ -0.016
same,scaled lipid accumulation score,[7],≤ -0.016
same,scaled lipid accumulation score,[4],≤ 0
same,scaled lipid accumulation score,[2],≤ 0 and ≤ -0.016
O=c1oc2c(O)c(O)cc3c(=O)oc4c(O)c(O)cc1c4c23 [Ellagic acid],scaled lipid accumulation score,[5],≤ 0
same,scaled lipid accumulation score,[6],≤ 0
same,scaled lipid accumulation score,[7],≤ 0
same,scaled lipid accumulation score,[2],≤ 0
O=C(c1cccc(Cl)c1F)N1CCN(Cc2cccc(Nc3nccs3)n2)CC1,scaled lipid accumulation score,[4],≤ 0
same,scaled lipid accumulation score,[2],0.453
CN(C)c1ccc(-c2nc3c(N4CCN(CC(=O)Nc5nccs5)CC4)c(Cl)cnc3[nH]2)cc1,scaled lipid accumulation score,[4],0.858 (active)
same,scaled lipid accumulation score,[2],0.949 (active)
"CCCCC/C=C/C=C1/C(=O)C=C[C@@H]1C/C=C\CCCC(=O)O [15-deoxy-.DELTA.12,14-Prostaglandin J2]",scaled lipid accumulation score,[3],≤ 0
CSc1ccc(C(=O)c2[nH]c(=O)[nH]c2C)cc1 [Enoximone],scaled lipid accumulation score,[2],0.125
Cc1cc(NC2CCCCC2)nc(-n2nc(C)cc2C)n1,scaled lipid accumulation score,[2],≤ -0.03
COc1ccc2[nH]c([S+]([O-])Cc3ncc(C)c(OC)c3C)nc2n1 (stereo not drawn) [Tenatoprazole],scaled lipid accumulation score,library stock concentration: 5.8 mM,0.081
COc1c(C)cnc(Cn2cnc3c(Cl)nc(N)nc32)c1C [listing 1 of 2 here],scaled lipid accumulation score,[4],0.885 (active)
COc1c(C)cnc(Cn2cnc3c(Cl)nc(N)nc32)c1C [listing 2 of 2 here],scaled lipid accumulation score,[2],0.768
N#CC(=Cc1cc(Cl)cc(Cl)c1)c1cccnc1,scaled lipid accumulation score,library stock concentration: 18.2 mM,0.033
CN(C[C@@H]1COCCO1)S(=O)(=O)Nc1ccc2ccc3ncc(-c4cnn(C)c4)cc3c(=O)c2c1,scaled lipid accumulation score,[4],≤ 0
same,scaled lipid accumulation score,[2],≤ 0
O.O.O.O.O.O.O.O.O.O.O.O.O.O.O.O.O=S(=O)([O][Al])OC[C@H]1O[C@@](COS(=O)(=O)[O][Al])(O[C@H]2O[C@H](COS(=O)(=O)[O][Al])[C@@H](OS(=O)(=O)[O][Al])[C@H](OS(=O)(=O)[O][Al])[C@H]2OS(=O)(=O)[O][Al])[C@@H](OS(=O)(=O)[O][Al])[C@@H]1OS(=O)(=O)[O][Al] [Sucralfate sodium (10% w/v in dmso)],scaled lipid accumulation score,library stock concentration: 900 uM,≤ 0
COc1ccc2[nH]c(I)c(CCNC(C)=O)c2c1 [2-Iodomelatonin],scaled lipid accumulation score,[2],0.011
COc1ccc2c(c1)c(C1=C(c3c[nH]c4ccccc34)C(=O)NC1=O)cn2CCCN(C)C,scaled lipid accumulation score,[3],0.018
same,scaled lipid accumulation score,[4],0.054 and ≤ 0
same,scaled lipid accumulation score,[2],0.706
CN(C)CCCn1cc(C2=C(c3c[nH]c4ccccc34)C(=O)NC2=O)c2ccccc21 [listing 1 of 2 here],scaled lipid accumulation score,[2],1.04 (active)
CN(C)CCCn1cc(C2=C(c3c[nH]c4ccccc34)C(=O)NC2=O)c2ccccc21 [Bisindolylmaleimide I],scaled lipid accumulation score,[4],0.663
CN(C)CCCn1cc(C2=C(c3c[nH]c4ccccc34)C(=O)NC2=O)c2ccccc21 [listing 2 of 2 here],scaled lipid accumulation score,[4],0.071
same,scaled lipid accumulation score,[2],0.777
same,scaled lipid accumulation score,library stock concentration: 12.1 mM,0.519
